Results published in ChEMBL document CHEMBL3433997, “St. Jude Leishmania screening dataset” (2016).

Legend:
Type in all cases: functional
[1] = target: Solute carrier family 2, facilitated glucose transporter member 1 (Homo sapiens) (UniProt P11166); assay: ST_JUDE_LEISH: Cytotoxicity at 2uM final concentration against transgenic Leishmania Mexicana promastigotes LmGLUT1 that are glucose transport deficient and complemented with the human glucose transporter GLUT1. Activity is measured by DNA content using SYBR green in vitro
[2] = target: Hexose transporter 1 (Plasmodium falciparum) (UniProt O97467); assay: ST_JUDE_LEISH: Cytotoxicity at 2uM final concentration against transgenic Leishmania Mexicana promastigotes LmPfHT that are glucose transport deficient and complemented with the Plasmodium falciparum hexose transporter. Activity is measured by DNA content using SYBR green in vitro
[3] = target: Glucose transporter (Leishmania mexicana) (UniProt O61059); assay: ST_JUDE_LEISH: Cytotoxicity at 2uM final concentration against transgenic Leishmania Mexicana promastigotes LmGT2 that are glucose transport deficient and complemented with the L. Mexicana glucose transporter 2. Activity is measured by DNA content using SYBR green in vitro

Chain of Solute carrier family 2, facilitated glucose transporter member 1 (Homo sapiens) (P11166 whole entry): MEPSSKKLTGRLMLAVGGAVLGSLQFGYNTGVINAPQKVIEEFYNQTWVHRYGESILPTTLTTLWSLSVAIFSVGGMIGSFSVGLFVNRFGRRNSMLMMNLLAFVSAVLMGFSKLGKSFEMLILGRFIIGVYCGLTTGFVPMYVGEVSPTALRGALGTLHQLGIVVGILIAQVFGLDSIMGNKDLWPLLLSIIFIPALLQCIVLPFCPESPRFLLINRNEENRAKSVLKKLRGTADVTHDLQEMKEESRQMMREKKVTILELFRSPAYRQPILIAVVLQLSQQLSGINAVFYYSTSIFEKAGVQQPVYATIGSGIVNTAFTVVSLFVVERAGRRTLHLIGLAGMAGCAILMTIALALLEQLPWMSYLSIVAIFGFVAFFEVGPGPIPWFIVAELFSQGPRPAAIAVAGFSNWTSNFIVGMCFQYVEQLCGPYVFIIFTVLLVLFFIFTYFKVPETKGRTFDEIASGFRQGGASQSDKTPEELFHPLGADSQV

Structure (SMILES) | inhibition [1] | inhibition [2] | inhibition [3]
O=C(NCc1ccco1)c1ccc(CN2CCN(C(c3ccccc3)c3ccccc3)CC2)cc1 | 7.85% | 6.41% | 4.79%
CC1(C)NC(N)=NC(=N)N1OCCc1ccccc1 | 1.18% | 0.77% | 0.66%
CC(C)CNCc1cccc(-c2cccc(CNC3CCN(Cc4ccccc4)CC3)c2)c1 | 1.93% | 2.58% | 1.83%
CCN(CC)S(=O)(=O)c1ccc(C(=O)Oc2ccccc2N(Cc2ccc(OC)cc2)C2=NS(=O)(=O)c3ccccc32)cc1 | 3.69% | 2.22% | 2.59%
CC(C)C(C(=O)Nc1ccc(S(=O)(=O)N(C)C)cc1)c1ccc(Cl)cc1 (stereo not drawn) | -2.78% | -3.31% | 0.19%
CC(C)c1ccc(NC(=O)c2ccc(C(=O)NC3CCN(CC4CCCCC4)CC3)cc2)cc1 | 0.94% | -0.49% | 0.52%
Nc1oc2c(CN3CCCCCC3)c(O)ccc2c(=O)c1-c1nc2ccccc2s1 | -1.92% | 6.76% | 2.85%
CCOc1ccc2nc(C)cc(N/N=C/c3cccc([N+](=O)[O-])c3)c2c1 | 0.39% | 0.05% | -1.04%
c1cn(-c2ccc(CNc3nccc(Nc4ccc(OCCN5CCOCC5)cc4)n3)cc2)cn1 | -0.35% | -0.43% | 0.98%
Cc1cccn2c(=O)c3cc(C(=O)NC4CCCCC4)c(=N)n(CCCn4ccnc4)c3nc12 | -2.65% | -2.23% | -4.98%
COc1ccc(CC(C)CON2C(N)=NC(N)=NC2(C)C)cc1 (stereo not drawn) | 4.07% | 4.35% | 4.04%
CC(C)(C)c1cc(Cl)cc(C(=O)Nc2cc([N+](=O)[O-])ccc2Cl)c1O | 5.8% | 4.84% | 4.28%
O=C(NCCc1ccc(Cl)c(Cl)c1)C1CCCN(C(=O)c2ccc(O)c(-c3ccc(Cl)c(Cl)c3)c2)C1 (stereo not drawn) | 1.33% | 2.53% | 4.3%
Cc1ccc(S(=O)(=O)N(CCCN2CCN(C)CC2)Cc2csc(-c3ccc(CNCc4ccccc4)cc3)n2)cc1 | 9.12% | 7.67% | 9.91%
Fc1ccccc1C=NN=c1cc[nH]c2ccccc12 | 4.61% | 4.39% | 4.15%
COc1ccc(-c2ccc(CNCc3ccsc3)cc2)cc1S(=O)(=O)NCCN1CCCC1 | -0.99% | 0.23% | -2.28%
CC(C)N1CCC(N(Cc2ccc(-c3ccc(C(F)(F)F)cc3)cc2)C(=O)Cn2c(CCc3cccc(F)c3F)cc(=O)c3ccccc32)CC1 | 0.12% | 1.55% | 1.16%
CCC(C)NCc1c(O)ccc2c(CNC(C)CC)c(O)ccc12 (stereo not drawn) | 2.24% | 3.63% | 2.13%

Structure (SMILES) | inhibition [1] | inhibition [2] | inhibition [3]
COc1c(C2CCN(CCCCNC(=O)c3ccc(-c4ccc(C#N)cc4)cc3)CC2)ccc2c1C(C)(C)CCC2(C)C | 1.57% | 2.62% | -0.67%
Cc1cc(N[C@@H](Cc2ccccc2)C(=O)NCCOc2ccccc2)nc(NCCc2ccc(F)cc2)n1 | 15.1% | 11.7% | 10.1%
CNCCNCc1cccc(-c2ccc(-c3nc4ccccc4[nH]3)s2)c1 | 1.51% | 1.53% | 5.06%
CN(C)CC1CCCN1Cc1ccccc1-c1cnn(C)c(=O)c1Oc1ccc(F)cc1 (stereo not drawn) | 5.23% | 4.08% | 4.45%
COc1cc(-c2ccc(-c3cnc(N)nc3OC)[nH]2)cc(OC)c1OC | 5.61% | 5.42% | 2.7%
Cc1cc(NCCC(=O)NCCc2ccccc2)nc(NCCc2ccc(F)cc2)n1 | 2.76% | 3.87% | 2.22%
Cc1cc(N)c2cc(NC(=O)/C=C/c3ccccc3Cl)ccc2n1 | -4.75% | 0.57% | -0.21%
CCCCCCCC1CCN(C[C@H](O)c2ccnc3ccc(OC)cc23)CC1 | 2.75% | 0.96% | 2.08%
FC(F)(F)c1ccc(CNCC2CCN(Cc3ccc4c(c3)OCO4)CC2)cc1 | 1.98% | 2.65% | 5.32%
Cc1[nH]c(C)c(-c2ccc(OCCOc3ccc(C(F)(F)F)cn3)cc2)c(=O)c1Br | -0.58% | 1.5% | -1.93%
C=CCOC(=O)N1CCC(CNCc2cccc(-c3cccc(-c4nc5cccc(C)c5[nH]4)c3)c2)C1 (stereo not drawn) | 3.47% | 1.88% | 7.29%
O=C(c1ccc(F)cc1)N1CCOC(CCN2CCC(c3ccccc3)CC2)(c2ccc(Cl)c(Cl)c2)C1 (stereo not drawn) | 0.53% | 1.42% | 5.2%
CN1CCN(CCCN(Cc2ccc(-c3cccc(CNC4CCCC4)c3)cc2)C(=O)/C=C/c2ccccc2)CC1 | 10.2% | 9.42% | 6.94%
Cc1cccc2nc(-c3cccc(-c4cccc(CNCc5ccc(S(C)(=O)=O)cc5)c4)c3)[nH]c12 | 1.64% | 0.32% | -0.24%
CC1CCN(CC[C@H]2CCCN2S(=O)(=O)c2cccc(NC(=O)Nc3ccc(C(F)(F)F)cc3)c2)CC1 | 0.63% | 1.64% | -0.02%
CCCc1cc(N2CCC(N3CCCC3)CC2)nc(Nc2ccc(Cl)cc2)n1 | -1.71% | 2.3% | 0.85%
Cc1cc2nc(-c3ccc(/C=C/C(=O)NCCCc4ccccc4)cc3)[nH]c2cc1C | 4.43% | 2.87% | 1.65%
CCOC(=O)C(C)(C)Oc1ccc(C(=C2CC(C)(C)CC(C)(C)C2)c2ccc(O)cc2)cc1 | 4.11% | 2.31% | 3.56%
